Results published in PubChem BioAssay (NCATS).
Records with an inconclusive call do not appear. Unmarked numbers belong to inactive results. Calls come from the whole dose curve; as a rule, active = well fitted inhibition curve with a large enough effect; inconclusive = small, poorly fitted or top-dose-only effect; inactive = flat fitted curve, though single readings scatter.

molecular target: Lysine-specific demethylase 5B (Homo sapiens) (UniProt Q9UGL1); experiment: Optimization screen for KDM5B Histone Demethylases FDH coupled qHTS against the LOPAC library (AID 1347166); details: KDM5B demethylation, FDH-coupled NADH fluorescence (FDH is formaldehyde dehydrogenase); series mostly up to 57.5 µM; activity, negative = inhibition: at the top concentration; note: 0% is about no effect
In short: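 KDM5BDeltaAP (200nM final) in 50mM HEPES pH 7.5, 0.01% Tween-20 was preincubated with compound for 10 min at room temperature. A substrate mix of 12.5uM H3K4Me3, 25uM a-ketoglutarate, ascorbate, Fe2+, NAD+ and formaldehyde dehydrogenase was then added. NADH fluorescence (340/450 nm) was read initially and after 30 min.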

Chain of Lysine-specific demethylase 5B (Homo sapiens) (Q9UGL1 whole entry, looked up): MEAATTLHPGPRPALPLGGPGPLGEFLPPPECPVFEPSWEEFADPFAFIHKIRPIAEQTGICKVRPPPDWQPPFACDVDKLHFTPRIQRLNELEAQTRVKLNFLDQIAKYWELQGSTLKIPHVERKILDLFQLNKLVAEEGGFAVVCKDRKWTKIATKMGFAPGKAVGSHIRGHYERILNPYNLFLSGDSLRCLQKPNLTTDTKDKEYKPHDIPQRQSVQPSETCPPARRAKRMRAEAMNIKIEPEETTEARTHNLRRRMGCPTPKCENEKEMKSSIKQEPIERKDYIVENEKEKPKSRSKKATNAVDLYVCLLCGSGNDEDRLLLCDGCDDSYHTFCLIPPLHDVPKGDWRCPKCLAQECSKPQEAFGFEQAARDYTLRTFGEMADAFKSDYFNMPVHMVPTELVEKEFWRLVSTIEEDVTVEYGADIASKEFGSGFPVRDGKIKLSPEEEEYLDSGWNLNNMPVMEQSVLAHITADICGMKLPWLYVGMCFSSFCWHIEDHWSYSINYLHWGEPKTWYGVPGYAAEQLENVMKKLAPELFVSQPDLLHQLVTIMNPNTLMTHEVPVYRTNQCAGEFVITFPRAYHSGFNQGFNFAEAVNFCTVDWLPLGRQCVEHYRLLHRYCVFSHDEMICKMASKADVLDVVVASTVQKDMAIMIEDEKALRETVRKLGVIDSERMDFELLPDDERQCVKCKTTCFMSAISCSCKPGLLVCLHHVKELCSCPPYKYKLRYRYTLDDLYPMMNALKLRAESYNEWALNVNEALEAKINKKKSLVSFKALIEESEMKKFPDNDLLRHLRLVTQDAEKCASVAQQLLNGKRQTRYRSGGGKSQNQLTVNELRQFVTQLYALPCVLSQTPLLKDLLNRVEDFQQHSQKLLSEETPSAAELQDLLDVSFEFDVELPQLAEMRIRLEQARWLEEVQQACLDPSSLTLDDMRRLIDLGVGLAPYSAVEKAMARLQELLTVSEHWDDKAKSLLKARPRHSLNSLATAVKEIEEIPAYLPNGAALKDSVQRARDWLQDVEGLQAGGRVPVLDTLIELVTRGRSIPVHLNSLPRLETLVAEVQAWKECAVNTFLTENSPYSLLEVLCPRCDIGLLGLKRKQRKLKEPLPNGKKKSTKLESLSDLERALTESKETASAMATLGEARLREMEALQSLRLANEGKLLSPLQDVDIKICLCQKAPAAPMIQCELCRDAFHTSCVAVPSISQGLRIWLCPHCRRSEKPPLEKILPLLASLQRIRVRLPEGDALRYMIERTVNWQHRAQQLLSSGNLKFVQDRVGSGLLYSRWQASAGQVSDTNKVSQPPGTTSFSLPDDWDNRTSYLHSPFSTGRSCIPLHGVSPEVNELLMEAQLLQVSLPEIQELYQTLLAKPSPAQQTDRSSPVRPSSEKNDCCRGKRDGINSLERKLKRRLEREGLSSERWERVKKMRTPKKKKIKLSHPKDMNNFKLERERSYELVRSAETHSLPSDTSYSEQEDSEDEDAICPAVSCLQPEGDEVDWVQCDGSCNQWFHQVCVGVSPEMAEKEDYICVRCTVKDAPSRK

Row | Compound | activity, negative = inhibition [%]
1 | CN(C)CCC(c1ccccc1)c1ccccn1 (stereo not drawn) | -7.92
2 | CCCNC(=O)NS(=O)(=O)c1ccc(Cl)cc1 | 16.9
3 | CC(=O)O[C@]1(C(C)=O)CC[C@H]2[C@@H]3C=C(Cl)C4=CC(=O)[C@@H]5C[C@@H]5[C@]4(C)[C@H]3CC[C@@]21C | -11.8
4 | CC(=O)CCCCn1c(=O)c2c(ncn2C)n(C)c1=O | -9.02
5 | Clc1ccc(Cn2c(CN3CCCC3)nc3ccccc32)cc1 | -3.77
6 | CCN1CCC[C@H]1CNC(=O)c1cc(S(N)(=O)=O)ccc1OC | -1.38
7 | CCN(CC)CCNC(=O)c1ccc(N)cc1 | -4.77
8 | COc1ccccc1N1CCN(CCCNc2cc(=O)n(C)c(=O)n2C)CC1 | -10.3
